# Measured values published in ChEMBL document CHEMBL4888484, “Replenishing the malaria drug discovery pipeline: Screening and hit evaluation of the MMV Hit Generation Library 1 (HGL1) against asexual blood stage Plasmodium falciparum ,using a nano luciferase reporter read-out” (2022).
# About 420 (8.8%) of roughly 4,800 compounds showed an effect of 50% or more. What follows is part of a selection rich in strong results, with near analogues and random picks from the rest.
# Test system: Plasmodium falciparum
# Experiment: Confirmatory screen in NF54 nanoGlo assay, in single point, at 2uM, 72h
# Type: functional, Erythrocyte
# Conditions: timepoint 72 hour
row,Structure (SMILES),% Inhibition [%]
1,NC(=O)CN1CCC2(CC1)NC(c1ccc(OC(F)(F)F)cc1)=NO2,0
2,O=C(Nc1nncs1)NC(C1CC1)C1CC1,0
3,CCOc1cccc(CNC(=O)c2nn[nH]c2Nc2ccc(C)c(C)c2)c1,1
4,COCc1cc(C)n(CC#N)c(=O)c1C#N,11
5,COc1ccc(S(=O)(=O)N2CCC(c3cc(N)on3)CC2)cc1Cl,46
6,CN1CCN(C(=O)C[C@@H]2CCN3C[C@@H]2/C=C\COc2ccccc2CN(C(=O)CC(C)(C)C)CC3=O)CC1,5
7,Cc1ccnc(CNC(=O)N[C@H]2CCc3ccc(F)cc32)c1,-10
8,COC(=O)c1c(NC(C)=O)c2cc(NC3CCOCC3)cnc2n1CCc1ccc(OC)cc1,70
9,Cn1cc(-c2noc(Cc3c(F)cccc3Cl)n2)ccc1=O,-1
10,Cc1ccc(-c2cn3c4ccccc4nc3n2CCN2CCN(C)CC2)cc1,2
11,COc1nc(-c2cccc(C(=O)N3C[C@@H]4CC[C@H](C3)C(=O)N4)c2)ncc1F,67
12,Cc1ccc(Cc2nn3c(C4CCN(S(C)(=O)=O)CC4)nnc3s2)cc1C,-8
13,O=c1c2ccccc2nc2cc(-c3ccc(O)cc3)c(-c3ccccc3)nn12,53
14,CCN(CC)C(=O)c1cnc2snc(C)c2c1N1CCC(C(=O)Nc2c(C)cc(C)cc2C)CC1,57
15,O=C(O)C1Cc2c([nH]c3ccccc23)C(/C=C/c2ccccc2)N1 (stereo not drawn),-1
16,COc1cc2c(cc1OC)C(Nc1cc(C)ccc1C)=NC(C)(C)C2,-7
17,CNC(=O)c1cnc(C=Cc2cnc(-c3cccnc3)s2)s1,0
18,Cc1cc[n+]2c(-c3ccccc3)cc(-c3ccccc3)nc2c1,62
19,NC(=NCc1cccc2cccnc12)N1CCN(c2nccs2)CC1,57
20,CCCCNC(=O)Nc1cccc(C#CCN)n1,-2
21,CC(C)Cc1cc(C(=O)N2CCc3c(C#N)cccc32)cc(O)n1,-8
22,O=C(O)Cc1ccc(OCc2nc(-c3ccsc3)no2)cc1,-2
23,C[C@H](Nc1nc(N2CCCCC2)nc2ccccc12)c1ccccc1,-1

row,Structure (SMILES),% Inhibition [%]
1,COc1ccc2nc(N3CN(Cc4ccccc4)CN(c4nc5ccc(OC)cc5s4)C3)sc2c1,3
2,Cn1ncnc1CCNC(=O)NC(C1CCCC1)C1CCCC1,1
3,COc1cc(NC(=O)N2CC(c3noc(-c4ccccc4)n3)C2)cc(OC)c1OC,2
4,O=C(NC[C@H]1CCS(=O)(=O)C1)c1ccc2[nH]c3c(c2c1)CCCC3,-6
5,Cc1nc(Nc2ccc(F)cc2)nc2c1ncn2-c1ccc(F)cc1,-18
6,Cc1ccc(S(=O)(=O)N2CC[C@H](CC(=O)NCc3ccccc3)C2)c(C)c1,-17
7,O=C(NCc1ccccc1F)C1CCN(c2cncnc2N2CCCC2)CC1,33
8,COc1ccc(OC)c([C@H](C)NC(=O)N2CCS(=O)(=O)CC2)c1,-3
9,O=C(c1ccccc1)c1c[nH]c2c(F)cc(F)cc2c1=O,-5
10,Cc1cccc(NC(=O)[C@@H](C#N)C(=O)c2ncoc2C)c1,-14
11,O=C(Nc1ccc(N2CCn3c(nc4ccccc43)C2)cc1)c1ccc(F)cc1,9
12,CC[C@@H](CO)NC(=O)Nc1cccc(C)c1,5
13,COc1cc([C@@H]2C=C(c3ccc(Cl)cc3)Nc3ncnn32)ccc1OCc1ccc(Cl)cc1,3
14,Fc1ccc(C2=C[C@@H](c3ccc(Cl)cc3)N3N=C(c4ccc(Cl)cc4)NC3=N2)cc1,99
15,CN(C(=O)c1ccccc1Br)C(C)(C)C,-10
16,COc1ccc(Nc2nc(C(=O)Nc3ncc(C)s3)cs2)cc1OC,17
17,Cc1cc(C)n(NC(=O)CCn2nc(C(F)(F)F)c(Br)c2C2CC2)c(=O)c1,3
18,O=C(NC1CCN(Cc2ccccc2)CC1)c1cncc(O)c1,-10
19,CC1(C)Oc2ccc(NC(=O)c3ccco3)cc2NC1=O,-2
20,CN1c2cc(C(=O)N3CCc4ccccc4C3)ccc2C(=O)N2CCCC[C@H]21,-6
21,O=S1(=O)NC(c2ccccc2)(c2ccccc2)c2ccccc21,1
22,CCNC(=O)C[C@H]1CCCCN1C(=O)C1CCN(Cc2csc(C)n2)CC1,-1
23,CC1CN(C(=O)Cn2nnc3ccccc3c2=O)CC1N(C)C (stereo not drawn),-4

row,Structure (SMILES),% Inhibition [%]
1,COc1cccc(C(=O)N2CCC3(CC2)C[C@@H](OCc2ccccc2)CCO3)c1,-3
2,CCN(CC)c1ccc(N2C(=O)c3c(Br)c(Br)c(Br)c(Br)c3C2=O)cc1,5
3,C=CCOc1ccc(Cl)c(C(=O)N[C@H]2CCS(=O)(=O)C2)n1,0
4,COC(=O)CN(C(C)C)S(=O)(=O)c1cc(Cl)cc(Cl)c1,3
5,CCN(C(=O)Cn1ncn2nc(-c3cccc4ccccc34)cc2c1=O)c1ccccc1,1
6,Clc1cccc(N2CCN(Cc3ccc(OC4CCNCC4)cc3)CC2)c1,27
7,O=C1CCN(C(=O)C2(c3cccc(Cl)c3)CCCC2)CCN1,2
8,O=C(CCc1nc(CN2CCN(S(=O)(=O)c3ccc(F)cc3)CC2)no1)N1CCCC1,-4
9,Cc1nc2ccnn2cc1C(=O)Nc1ccc(CCC(C)C)cn1,-5
10,Cc1cc(C)cc(NC(=O)CCn2c(=O)cc(C(F)(F)F)c3cn(C(C)C)nc32)c1,-14
11,O=C(Cn1cccn1)N1CC(c2nc(-c3ncccn3)no2)C1,5
12,O=c1[nH]c2nccnc2c(=O)n1Cc1ccc(F)cc1,-11
13,Cc1nc2ccccc2n1CCC(=O)N1CCN(Cc2ccc3c(c2)OCO3)CC1,2
14,Cc1cccnc1NC(=O)OC(C)(C)C,0
15,Cc1cc(C)n2c(=O)c3ccccc3nc2c1C#N,-5
16,O=C(NCc1cccc(Br)c1)c1ccc(Cl)c(-n2cnc3cccnc32)c1,-1
17,CN(Cc1nnc[nH]1)C(=O)C1(C)CCC1,-11
18,COc1ccc(CCNC(=O)CCCC(=O)Nc2cccnc2)cc1OC,3
19,COC(=O)C1(CNC(=O)C2CCC2)CCCCC1,1
20,Oc1nc(-c2cccc(C(F)(F)F)c2)sc1-c1ccccc1,0
21,COc1ccc(Cl)cc1C(=O)N(C1CCOCC1)[C@H]1CCCN(S(C)(=O)=O)C1,-9
22,C[C@H](C#N)CNc1ncc(Br)cn1,1
